Results on 40 compounds are retold here after PubChem BioAssay AID2576 (National Center for Advancing Translational Sciences (NCATS), 2010).

“And” between values parts separate entries of the source, which are not always exact repeats. Equal values may be shown once. Inconclusive results are not listed. Values without a mark were called inactive. The source made the active and inactive calls. Calls follow the shape of the dose curve; as a rule, active = well fitted activation curve with a large enough effect; inconclusive = small, poorly fitted or top-dose-only effect, or effect the other way; inactive = flat fitted curve, though single readings scatter.

Sequence of Pyruvate kinase PKM (Homo sapiens) (P14618 whole entry, looked up, canonical isoform): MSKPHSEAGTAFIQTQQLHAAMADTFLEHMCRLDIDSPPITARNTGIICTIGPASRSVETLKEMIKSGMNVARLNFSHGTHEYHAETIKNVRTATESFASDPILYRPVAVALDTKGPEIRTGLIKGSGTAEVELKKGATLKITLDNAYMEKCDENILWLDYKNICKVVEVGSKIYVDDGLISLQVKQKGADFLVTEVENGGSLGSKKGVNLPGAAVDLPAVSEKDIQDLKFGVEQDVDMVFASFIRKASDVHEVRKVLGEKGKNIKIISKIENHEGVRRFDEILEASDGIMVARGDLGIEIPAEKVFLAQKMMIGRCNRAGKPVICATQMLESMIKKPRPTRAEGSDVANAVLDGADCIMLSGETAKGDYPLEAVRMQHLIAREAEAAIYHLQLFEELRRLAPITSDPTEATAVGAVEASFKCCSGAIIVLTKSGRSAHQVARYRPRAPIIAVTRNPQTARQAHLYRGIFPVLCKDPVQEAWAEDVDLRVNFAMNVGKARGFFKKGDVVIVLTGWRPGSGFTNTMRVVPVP

The target of the experiment is Pyruvate kinase PKM (Homo sapiens) (UniProt P14618). Nature of the experiment: Secondary LDH Assay for Activators of Human Pyruvate Kinase M2 isoform: for Probe SAR. The conditions noted are these: purified hPK-M2, LDH-coupled NADH fluorescence kinetic; series mostly up to 58.4 µM; activation: at the top concentration. An excerpt:
NIH Chemical Genomics Center [NCGC] Matthew G. Vander Heiden, M.D., Ph.D. [Harvard Medical School, 77 Avenue Louis Pasteur, Boston, MA 02115] NCGC Assay Overview: Human pyruvate kinase muscle 2 (hPK-M2)enzyme was supplied as a highly purified (>95% pure) preparation from Harvard Medical School and a secondary assay was used to evaluate compounds. This assay couples the formation of pyruvate from hPK-M2 using lactate dehydrogenase (LDH) and NADH. The depletion of NADH is followed in a fluorescent-based kinetic assay that follows the formation of pyruvate to lactate, as catalyzed LDH (described by Hannaert et al., 2002)1 Pyruvate kinase substrates, PEP and ADP, were present in the assay at 0.1 mM and 4 mM respectively. In this kinetic assay initial rates were determined by following the fluorescence of NADH depletion.
NCGC Assay Protocol Summary: Three uL of substrate mix (final concentration, 50 mM Tris-Cl pH 8.0, 200 mM KCl, 15 mM MgCl2, 0.1 mM PEP, 4.0 mM ADP, and 0.2 mM NADH) was dispensed into black-solid 1536 well plates. 23 nL of compounds were delivered by a pin tool and 1 uL of enzyme mix (final concentrations, 10 nM hPK-M2 and 1 uM of LDH) was added. Plates were immediately placed in ViewLux (Perkin Elmer) and NADH fluorescence was determined at 30 second exposure intervals for between 3 and 6 minutes. Data were normalized to the uninhibited and EC100 activation using known activators such as fructose-bis-phosphate.
Consider `Cc1ccc(NS(=O)(=O)c2cccc(Cl)c2)cc1C`, for which the “activation” value is 27.6%. Still for that read-out and setting: for `Cc1ccc(NS(=O)(=O)c2cccc(F)c2)cc1C` the value was 18.4%. Same read-out and setting: for `O=C1c2ccccc2C(=O)N1c1ccccc1O` the value was -4.29%; for `O=C1c2ccccc2C(=O)N1c1cnc2ccccc2c1`, 21.2%. `Cc1cc2c(s1)c1cnn(Cc3cc(F)c(F)cc3F)c(=O)c1n2C`: the Potency was 398 nM (active). Regarding `O=C1c2ccccc2C(=O)N1Cc1ccccn1`, the “activation” value is 6.36%. As for `Cc1ccc(NS(=O)(=O)c2cc3c(cc2Cl)CCC(=O)N3)cc1C`, the Potency was 461 nM (active). With `O=C1NS(=O)(=O)c2ccccc21`, the “activation” value was -4.58%. Still for that read-out and setting: for `COc1ccc(NS(=O)(=O)c2ccc3c(c2)CCC(=O)N3)cc1` the value was 24.1%.

Regarding `Cc1cc(C)n2c(Nc3ccccc3)c(-c3ccc(C)o3)nc2n1`, the “activation” value was -2.4%. Still for that read-out and setting: for `Cc1ccc(OC2=NS(=O)(=O)c3ccccc32)cc1` the value was -2.38%. In the case of `Cc1ccc2nc(-c3ccc(C)o3)c(Nc3ccc4c(c3)OCO4)n2c1`, the Potency is 29100 nM (active). Take `COc1ccc(N2C(=O)c3ccccc3C2=O)cc1`: the “activation” value is 1.75%.

Take `O=C1CCc2cc(S(=O)(=O)Nc3ccccc3-c3ccccc3)ccc2N1`: the “activation” value is 5.58%. Regarding `Cc1cc(N2C(=O)c3ccccc3C2=O)no1`, the “activation” value was -1.03%.

As for `CC(=O)N1c2ccc(S(=O)(=O)Nc3ccc(C)c(C)c3)cc2CC1C` (stereo not given), the “activation” value was 18.2%. Take `O=C1c2ccccc2C(=O)N1Cc1cccnc1`: the “activation” value was 4.44%. With `COc1cccc(OC2=NS(=O)(=O)c3ccccc32)c1`, the “activation” value was 4.89%. As for `COc1cccc(Cn2ncc3c4sc(S(C)=O)cc4n(C)c3c2=O)c1` (stereo not given), the Potency was 410 nM (active) and 206 nM (active). On to `O=C1c2ccccc2C(=O)N1Cc1ccccc1`, for which the “activation” value was 3.92%. For the compound `COc1ccccc1NS(=O)(=O)c1ccc2c(c1)CCC(=O)N2`, the “activation” value was 20.2%. On to `Cc1ccc(NS(=O)(=O)c2ccc3c(c2)CCC(C)(C)O3)cc1C`, for which the “activation” value is 11.9%. On the same count and under the same terms, in the case of `O=C1c2ccccc2C(=O)N1c1cncc2ccccc12` it was -5.39%; in that of `Cc1ccc(NS(=O)(=O)c2cc3c(cc2N2CCCCC2)NC(=O)CC3)cc1C`, 7.97%; in that of `Cc1ccc(NS(=O)(=O)c2ccc3c(c2)oc(=O)n3C)cc1C`, 23.2%. For the compound `CC(=O)Nc1cccc(S(=O)(=O)Nc2ccc(C)c(C)c2)c1`, the “activation” value was 11.3%. The same measure, in the same setting: in the case of `COc1ccc(S(=O)(=O)Nc2ccc(C)c(C)c2)cc1` it was 13.8%; in that of `Cc1ccc(NC(=O)c2ccc3c(c2)CCC(=O)N3)cc1C`, -2.96%. Consider `Cc1ccc(-c2nc3cnccn3c2Nc2ccc(C(C)C)cc2)o1`, for which the “activation” value was 8.88%. The same measure, in the same setting: for `O=C1c2ccccc2C(=O)N1c1noc2ccccc12` the value was -11.1%; for `O=C1c2ccccc2C(=O)N1c1cccc(Cl)c1`, -2.64%; for `COc1cc(N2C(=O)c3ccccc3C2=O)c2ncccc2c1`, 4.6%. Same read-out and setting: in the case of `Cc1ccc2nc(-c3ccncc3)c(Nc3ccccc3)n2c1` it was -2.52%; in that of `O=C1c2ccccc2C(=O)N1Cc1ccncc1`, 1.93%; in that of `O=C1c2ccccc2C(=O)N1c1cccc2cnccc12`, -6.12%. Turning to `Cc1cc(N2C(=O)c3ccccc3C2=O)n[nH]1`, the “activation” value is -8.74%. Same read-out and setting: for `O=S1(=O)N=C(Oc2ccccc2Cl)c2ccccc21` the value was 4.09%. For the compound `Cc1cc2c(s1)c1cnn(Cc3cc(F)ccc3F)c(=O)c1n2C`, the Potency is 447 nM (active).

Turning to `O=S1(=O)N=C(Oc2cccc(Cl)c2)c2ccccc21`, the “activation” value is -0.852%. Take `Cc1ccc(NS(=O)(=O)c2cc3c(cc2N(C)C)NC(=O)CC3)cc1C`: the Potency was 1030 nM (active).
